The panel holds about 79,000 compounds, 15% with a hit somewhere; the sample as a whole holds those more often. A number with no mark means an inactive call. The source made the active and inactive calls. Rule as the data show it: active = growth inhibition above about 70%; inactive = the rest.
Columns and labels:
[1] = NCI Yeast Anticancer Drug Screen. Data for the rad50 strain (AID 155);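 also: 0% = growth of vehicle-only cultures of the same strain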; conditions: S. cerevisiae rad50 strain growth inhibition, active compounds read high
Procedure, shortened: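 Cells are treated with compound, grown, and their growth is then scored against vehicle-only cultures of the same repair-deficient yeast strain.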

[2] = NCI Yeast Anticancer Drug Screen. Data for the mec2-1 strain (AID 157); conditions: S. cerevisiae mec2-1 strain, active compounds read high
Procedure, shortened: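 mec2-1 yeast strain, carrying an alteration in DNA damage repair or cell cycle control, was exposed to compounds; growth inhibition was measured relative to vehicle-treated controls.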

[3] = NCI Yeast Anticancer Drug Screen. Data for the sgs1 mgt1 strain (AID 161);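 also: 0% = growth of cultures given vehicle only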; conditions: S. cerevisiae sgs1 mgt1 strain, active compounds read high
Procedure, shortened: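 Compounds are added to genetically altered yeast, and growth is compared with cultures given vehicle alone to give percent inhibition.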

[4] = NCI Yeast Anticancer Drug Screen. Data for the cln2 rad14 strain (AID 165);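 also: 0% = growth equal to vehicle treated cultures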; conditions: S. cerevisiae cln2 rad14 strain, active compounds read high
Procedure, shortened: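 Yeast carrying cln2 and rad14 alterations (cell cycle control and DNA damage repair) were exposed to compounds. Growth inhibition was measured against vehicle-treated controls.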

[5] = NCI Yeast Anticancer Drug Screen. Data for the bub3 strain (AID 167); conditions: S. cerevisiae bub3 mutant strain, active compounds read high
Procedure, shortened: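 Part of a panel of yeast mutants defective in DNA damage repair or cell cycle regulation. Each strain is grown with compound, and inhibition is calculated relative to solvent-treated cultures.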

[6] = NCI Yeast Anticancer Drug Screen. Data for the mlh1 rad18 strain (AID 175); conditions: S. cerevisiae mlh1 rad18 strain growth inhibition, active compounds read high
Procedure, shortened: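 Growth inhibition of the yeast strain was measured after compound exposure and expressed relative to vehicle-treated controls. The strain carries defined defects in DNA damage repair.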

[7] = at 5.0 µM (retest, dose inferred, filed as 0.5)
[8] = at 50.0 µM (retest, dose inferred, filed as 5.0)

Compound | growth inhibition [1, 7] | growth inhibition [1, 8] | growth inhibition ([1]; at 50.0 µM) | growth inhibition [2, 7] | growth inhibition [2, 8] | growth inhibition ([2]; at 50.0 µM) | growth inhibition [3, 7] [%] | growth inhibition [3, 8] | growth inhibition ([3]; at 50.0 µM) | growth inhibition [4, 7] | growth inhibition [4, 8] | growth inhibition ([4]; at 50.0 µM) | growth inhibition [5, 7] | growth inhibition [5, 8] | growth inhibition ([5]; at 50.0 µM) | growth inhibition [6, 7] | growth inhibition [6, 8] | growth inhibition ([6]; at 50.0 µM)
COc1ccc2c3c(ccc2c1)NC(C(=O)O)CC3 (stereo not given) | 0% | 82% (active) | 60.5% | -11% | 56% | -15.8% | -2 | 83% (active) | 36% | -17% | 41% | 21.3% | -6% | 82% (active) | 52% | 3% | 87% (active) | 61.1%
CC(NC(=O)OCc1ccccc1)C(=O)NNc1ccccc1Cl (stereo not given) | 88% (active) | 96% (active) | 97.5% (active) | 9% | 99% (active) | 96.8% (active) | 49 | 99% (active) | 91.4% (active) | 29% | 68% | 98.2% (active) | 73% (active) | 42% | 97.5% (active) | 96% (active) | 99% (active) | 97.5% (active)
C=Cc1ccccc1C1(O)C=CC(OC)(OC)C=C1 | 17% | 25% | 44% | 11% | 16% | 7.1% | 12 | 14% | 34.5% | 17% | 31% | -2.15% | 8% | 9% | 44.2% | 21% | 32% | 15.2%
CCC(C)OC(=O)c1cccc(C)c1 (stereo not given) | 0% | 17% | 94.3% (active) | -2% | 5% | -6.8% | 1 | 7% | -5.05% | 1% | 6% | 38.5% | 2% | 23% | 6.95% | -3% | 12% | 2%
CCN(C(C)=O)c1cnc(/C=N/NC(N)=S)c2ccccc12 | 13% | 47% | 66.6% | 11% | 47% | 76.9% (active) | 18 | 71% (active) | 28.9% | -13% | 57% | 61.3% | 21% | 71% (active) | 60.4% | 11% | 57% | 31.5%
CCN1CCNc2c3cc(OC)ccc3nc3c([N+](=O)[O-])ccc1c23 | -10% | 37% | 42.2% | -19% | 7% | 15.2% | -9 | 0% | 39.8% | -2% | 40% | 7.8% | 1% | 2% | -3.6% | -41% | 41% | 71.7% (active)
BrCC1(CBr)COC1 | 4% | 47% | 3.85% | 5% | 64% | 2.2% | 6 | 56% | 7.75% | -3% | 30% | -8.15% | 29% | 94% (active) | 87% (active) | 2% | 87% (active) | 9.45%
CCN(CC)CCNc1ccc2nnn3c4ccccc4c(=O)c1c23 | -2% | 63% | 30.8% | -31% | 21% | 17.7% | 0 | -4% | 9.3% | -1% | 39% | 21.1% | -10% | 19% | 10.2% | -1% | -3% | 81.2% (active)
CCCCCCCCCCCCNCCNCCN | 99% (active) | 95% (active) | 86.7% (active) | 99% (active) | 100% (active) | 89.7% (active) | 25 | 96% (active) | 91% (active) | 84% (active) | 97% (active) | 85.6% (active) | 61% | 96% (active) | 89% (active) | 100% (active) | 100% (active) | 86.6% (active)
CC(C)(C)OC(=O)Nc1cccc(Cl)c1 | 11% | 71% (active) | 73.2% (active) | -4% | 12% | 14.8% | -1 | 7% | 55.7% | -2% | -20% | 2.9% | 46% | -2% | 10.2% | 4% | 33% | 80.5% (active)
